Screening results: PubChem BioAssay, National Center for Advancing Translational Sciences (NCATS)
This is a sample that favours compounds with a hit; in the whole collection about 6.5% have one here.
Lassa entry inh – inhibitors of Lassa virus binding or cell entry | hit rate 1.2% among 300,000 | Lassa virus pseudotype entry inhibition, cell reporter | Potency, µM (series often up to 37.9 µM), hits mostly inhibitors; calls by dose curve; tested in HEK293 cells; further: nearly all actives have a fitted effect of over 50% in size
HCMV antiviral – inhibitors of human cytomegalovirus; HFF cells, HCMV-luciferase reporter, 72 h; active compounds read low; hit rate 4.5% among 410,000; AID 1259415; activity change, negative = inhibition, % at 57.5 µM; in the data active means activity change below about -60%; inconclusive means no clear call, values can overlap the other calls; inactive means above about -39%
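Luciferase read-out from HCMV-luciferase-infected HFFs (MOI 1 PFU/cell) 72 h post infection at 37C; compounds added after 16 h cell attachment; activity normalized between buffer-only basal and Salinomycin (10uM) inhibitor controls.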
MARV entry inh – blocks Marburg virus binding to or entry into cells. Potency, µM (titrated, usually from 37.8 µM), hits mostly inhibitors. hit rate 1.8% among 300,000. Marburg virus pseudotyped entry inhibition, cell reporter. AID 540276; calls by dose curve; tested in HEK293 cells
Vaccinia Venus – inhibitors of vaccinia virus (Venus reporter) | Vaccinia virus Venus reporter expression, fluorescence | Potency, µM (series often up to 36.5 µM), most hits filed as inhibitors | hit rate 0.46% among 330,000; calls by dose curve; tested in A549 cells; further: nearly all actives have a fitted effect of over 30% in size
FMDV inh – blocks foot and mouth disease virus. Potency, µM (top dose mostly 57.9 µM), usual class: inhibitors. hit rate 1.2% among 410,000. FMDV antiviral cell-based qHTS; calls by dose curve; tested in HEK293T cells; further: read-out not given here; nearly all actives have a fitted effect of over 45% in size
VACV mCherry inh – inhibitors of vaccinia virus infection (mCherry reporter signal) | Vaccinia virus mCherry reporter infection, fluorescence | Potency, µM (top dose mostly 36.5 µM), actives largely listed as inhibitors | hit rate 0.63% among 310,000 | AID 720579; calls by dose curve; tested in A549 cells; further: nearly all actives have a fitted effect of over 35% in size
Numbers stand for hits; 0 = inactive; ? = inconclusive; - = not tested or not shown; + = active, no number; [ ] = dose if it differs, or a comment.

SMILES | Lassa entry inh | HCMV antiviral | MARV entry inh | Vaccinia Venus | FMDV inh | VACV mCherry inh
Nc1cc(S(=O)(=O)N2CCCCC2)ccc1Oc1ccc(Cl)cc1 | 0 | -66 | ? | - | ? | -
COc1ccc(OC)c(C2=Nn3c(nnc3-c3ccncc3)SC2)c1 | ? | 0 | 4µM | 0 | 0 | 0
OCCN1CCN(c2ncnc3sc4c(c23)CCCC4)CC1 | - | 0 | - | - | 0 | -
COc1ccc(CN(C(=O)c2nsc(Cl)c2Cl)C(C(=O)NC2CCCCC2)c2ccc(OC)cc2)cc1 (stereo unspecified) | ? | 0 | 15µM | 0 | - | 0
O=C(O)c1ccc(N=NNc2cccc([N+](=O)[O-])c2)cc1 | ? | 0 | ? | 0 | 0 | ?
Cc1ccc(C(=O)Nc2nc(-c3ccccn3)cs2)s1 | - | -100 | - | - | 0 | -
COc1ccc(/C=N/NC(=O)c2cccc(OC(F)(F)C(F)F)c2)c(OC)c1OC | 10µM | 0 | 0 | 0 | 0 | 0
CC(=O)N1CCN(c2ccnc3cc(Cl)ccc23)CC1 | 0 | ? | 0 | 0 | 0 | 0
COc1cc(C(=O)NCC(c2ccc(N(C)C)cc2)N2CCc3ccccc32)cc(OC)c1OC (stereo unspecified) | 0 | 0 | - | 0 | 0 | 0
O=C(NCc1ccccc1)c1nc(S(=O)(=O)Cc2ccc(F)cc2)ncc1Cl | ? | -98 | ? | 0[7.34 µM] | 32µM | 0[7.34 µM]
O=C(COC(=O)c1ccccc1C(=O)c1ccccc1)NCCc1ccccc1 | 0 | 0 | 0 | 0 | 0 | 0
CCCC(O)c1nc2ccccc2n1CCCOc1ccc(Cl)cc1 (stereo unspecified) | 0 | -76 | 0 | 0 | 20µM | 0
C[C@H](CO)N1C[C@H](C)[C@@H](CN(C)C(=O)Nc2ccc(C(F)(F)F)cc2)Oc2c(NC(=O)Nc3ccccc3)cccc2C1=O | - | 0 | - | ? | 0 | 0
CNC(=O)C1CCN(S(=O)(=O)c2c(C)noc2/C=C/N(C)C)CC1 | - | 0 | - | 0[7.34 µM] | 0 | 0[7.34 µM]
NC(=O)c1ccc(C(=O)N/N=C(/Cc2ccccc2)c2ccccc2)cc1 | 0 | - | 0 | 0 | 0 | 0
Cc1cc(-c2cc(F)cc3c2OC(CNC(=O)CCn2cncn2)C3)ccc1F (stereo unspecified) | - | - | - | 0 | 0 | 0
Cc1ccc(NC(=O)C2CCN(S(=O)(=O)c3cccs3)CC2)cc1 | ? | 0 | ? | 0 | 0 | 0
COc1ccc2c(c1)CCc1cnc(-n3ncc(C(=O)NCc4cc(C)no4)c3C3CC3)nc1-2 | - | - | - | 0 | 0 | ?
Cc1cc(N2CCCCC2)nc(NCc2ccccc2)n1 | ? | -64 | 3.2µM | ? | 32µM | ?
COc1ccc(OC)c(-c2ccnc(-n3ncc(C(=O)NC(C)(C)CO)c3C3CC3)n2)c1 | - | - | - | 0 | 0 | 0
Cc1ccccc1NC(=O)Cn1nnc(C(=O)NCc2ccco2)c1N | 0 | 0 | ? | 4µM | 0 | ?
Cc1cc2ccccc2n1CCNC(=O)Cc1ccccc1 | - | 0 | - | 0 | 0 | 0
CCc1nn2c(-c3ccccc3OC)ccnc2c1-c1ccc(F)cc1 | 0 | 0 | 0 | 0 | ? | 0
O=C(c1ccc(CS(=O)c2ccccc2Cl)o1)N1CCCCCC1 (stereo unspecified) | - | 0 | - | 0[7.34 µM] | 0 | 0[7.34 µM]
COc1ccccc1/C=C(\C#N)c1nc(-c2cc3ccccc3oc2=O)cs1 | 0 | 0 | - | 0 | 0 | 0
SMILES | Lassa entry inh | HCMV antiviral | MARV entry inh | Vaccinia Venus | FMDV inh | VACV mCherry inh
COc1ccc(CNC(=O)COc2ccc(S(=O)(=O)N3CCCCC3)cc2Cl)cc1 | 12.6µM | 0 | ? | 0 | 0 | 0
CCOc1cc(NC(=S)NCCCN2CCOCC2)c(OCC)cc1NC(=O)CC(C)C | 0 | -93 | 0 | - | 0 | -
Cc1cc(Br)c2nc(-c3cccc(Br)c3)c(Cc3cccc(Cl)c3)n2c1 | - | 0 | - | - | - | -
CCOc1ccc(NS(=O)(=O)c2ccc(C(=O)N3CCCC(C)C3)cc2)cc1 (stereo unspecified) | ? | -63 | ? | 0 | 0 | 0
O=C(Nc1nc(-c2cccs2)cs1)c1ccc(Cl)cc1 | ? | 0 | ? | 0 | 0 | 0
Cc1ccc2c(c1)c1c(n2CC(O)CNC2CCCCC2)CCCC1 (stereo unspecified) | - | -105 | - | ? | 0 | ?
CC1(C)CC(=O)c2c(S(C)(=O)=O)sc(Br)c2C1 | - | -60 | - | - | 0 | -
CN(Cc1cccs1)C(=O)COc1ccc(-c2nnco2)cc1 | 0 | -100.1 | 0 | - | 0 | -
COc1ccc(C2Nc3ccccc3-n3c(-c4ccccc4)c4c(=O)n(C)c(=O)n(C)c4c32)cc1 (stereo unspecified) | ? | 0 | ? | 0 | 0 | 0
COc1ccc(-c2noc(CNC(=O)COc3cccc(C)c3C)n2)cc1 | ? | 0 | 0 | 0 | 0 | 0
CCNC(=O)CC1C(=O)N(C)C(=S)N1NC(=O)c1ccc(Cl)cc1 (stereo unspecified) | 0 | 0 | 0 | 0 | 0 | 0
CSc1oc(-c2ccc(F)cc2)nc1S(=O)(=O)c1ccc(F)cc1 | - | ? | - | 0 | 0 | 0
CCCC(=O)Nc1ccc(C(=O)N/N=C/c2ccc([N+](=O)[O-])o2)cc1 | ? | -94.8 | 11.6µM | ? | ? | ?
CCC[C@H](CCC(=O)Nc1ccc(C(=O)OCC)cc1)C(=O)O | - | - | 0 | - | - | -
Cc1ccc(NC(=O)c2cc(S(=O)(=O)N3CCCCC3)cs2)cc1 | 21µM | -81 | 0 | ? | - | 0
COc1cccc(N2C(=O)CSC23C(=O)N(CC(=O)NCc2ccc(C)cc2)c2ccccc23)c1 (stereo unspecified) | 0 | 0 | - | 0 | 0 | 0
Cc1cnc(SCc2ccccn2)nc1C1CCCN(Cc2ccsc2)C1 (stereo unspecified) | - | - | - | 0 | 0 | 0
COc1ccc(C2=CC(c3ccccc3Cl)n3nc(-c4ccc(C)cc4)nc3N2)cc1 (stereo unspecified) | 0 | 0 | ? | 0 | 0 | 0
COc1ccc(CCNC(=O)C(=O)NCC(c2cccs2)S(=O)(=O)c2ccccc2)cc1 (stereo unspecified) | 0 | 0 | - | ? | 28µM | ?
Cc1cc(NC(c2cccnc2)c2ccc3cccnc3c2O)no1 (stereo unspecified) | ? | -104 | ? | 16µM | ? | -
CC(C)c1nnc(NC(=O)c2nc(S(=O)(=O)Cc3ccccc3F)ncc2Cl)s1 | - | -111.1 | - | - | 28.2µM | -
C[C@@H]1C=CCCO[C@]12C(=O)N(Cc1ccc(F)cc1)c1ccccc12 | ? | - | 0 | - | - | -
O=C(NCC(c1cccnc1)N1CCc2ccccc21)c1ccc(F)cc1 (stereo unspecified) | ? | 0 | - | 0 | 0 | 0
O=c1c2ccccc2nc(/C=C/c2cccnc2)n1CCc1ccccc1 | ? | -74.8 | ? | 0[7.34 µM] | 0 | 0[7.34 µM]
Cc1nonc1C(=O)N/N=C/c1ccc([N+](=O)[O-])o1 | - | ? | - | - | 0 | -
CNC(=O)c1cccc(-n2c(C)nc3cccnc32)c1C | 0 | + | - | 0 | 0 | 0
COc1ccccc1NC(=S)NC(=O)CCc1ccccc1 | ? | 0 | ? | 0 | 0 | 0
